High-throughput results as filed in PubChem.
An excerpt weighted towards active compounds, which were near 5.3% of everything screened.
M18AAP inhibitor: PfM18AAP enzyme inhibition; recombinant PfM18AAP, H-Glu-NHMec fluorogenic cleavage; inhibition, % at 7.35 µM; hit rate 1.2% among 290,000;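 active means inhibition above the campaign mean inhibition over all tested compounds plus 3 SD, cut at about 28% in these data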;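 further: 0% = plate median of test compound wells and 100% = 2 mM ZnCl2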
HIF act: HIF pathway transcriptional activation; U2OS HRE-luciferase reporter, luminescence; normalized: DMSO 0%, desferrioxamine 100%; activation, % at 7.5 µM (by protocol); hit rate 0.32% among 300,000;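 active means mean activation of at least 10% of the iron chelator positive control signal, with at least half of replicates also reaching 10%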
Mot1-301 SUMO: blocks SUMOylation pathway, rescuing yeast Mot1-301 growth. S. cerevisiae Mot1-301 growth rescue, ATP luminescence, 38.5C; percent above DMSO median, 100 means doubled. growth rescue, % at 18.8 µM. hit rate 1% among 320,000;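 active means every valid replicate shows activation above 250% relative to neutral control wells; inactive means the rest, any valid replicate at or below 250%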;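 further: OY570 slx delta 5 strain wells were the positive control but not used for scaling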
ALR inh: inhibitors of human sulfhydryl oxidase ALR; P55789; purified ALR, DTT oxidation, H2O2 HRP-luminol luminescence; inhibition, % (test concentration not listed); hit rate 3.8% among 290,000;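 active means mean replicate inhibition above about 79%, with every replicate also reaching it, limit read from the data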
Target sequence (P55789 whole entry, looked up): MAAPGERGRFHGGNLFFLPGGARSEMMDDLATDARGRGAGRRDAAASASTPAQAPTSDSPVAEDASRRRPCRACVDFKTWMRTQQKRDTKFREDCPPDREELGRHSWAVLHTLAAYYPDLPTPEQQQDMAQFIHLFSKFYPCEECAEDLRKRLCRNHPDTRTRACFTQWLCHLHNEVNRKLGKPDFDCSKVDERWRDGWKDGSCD
The depositor's hits bear a star; · = no result shown.

SMILES	M18AAP inhibitor	HIF act	Mot1-301 SUMO	ALR inh
O=C(c1ccc(-c2nnc(-c3ccccc3)o2)cc1)N1CCCCCC1	7.9	40.4*	-22.9	2.1
O=C(c1cc2ccccc2o1)N1CCN=C1SCc1cccnc1	8.3	1.0	7.7	98.6*
Cc1ccc(-c2nc(CC(=O)Nc3cccc(S(=O)(=O)NC4=NCCC4)c3)cs2)cc1	·	·	-5.9	-7.0
CN(C)c1cccc(C(=O)Nc2cccc(F)c2)c1	0.6	2.7	-24.8	98.2*
CN(CC1CCCN(CCc2cccc(C(F)(F)F)c2)C1)C(=O)c1cc2ccccc2o1 (configuration not stated)	2.9	-10.9	·	·
Cc1ccnc(NS(=O)(=O)c2cnc(Cl)c(Br)c2)c1	0.8	-0.3	-1.5	-11.5
Fc1ccc(-n2c(-c3ccc4c(c3)OCO4)n[nH]c2=S)cc1Cl	22.1	1.5	4.0	96.4*
COc1ccc(NC(=O)CSc2nc3c(c(-c4cccs4)c2C#N)CN(C)CC3)cc1OC	-10.6	0.2	-19.1	99.3*
Cc1ccc(C)c(Nc2nc3ccccc3n3cnnc23)c1	9.3	-0.2	0.6	-2.7
COC(=O)CCSCC(=O)Nc1ccc(C)c(S(=O)(=O)N2CCCCC2)c1	5.5	-0.3	0.2	99.3*
S=C(N/N=C/c1ccc(Br)cc1)N1CCCCC1	13.6	1.7	-2.9	62.4
O=S(=O)(c1ccccc1Cl)N1CCCC1c1nc(-c2ccc(Cl)cc2)no1 (configuration not stated)	1.5	0.8	187.5	-1.0
CC(=O)CSc1cc(-c2ccccc2)nc2ncnn12	3.4	-0.3	-9.6	97.8*
CCCC(=O)Nc1sc(C)c(-c2ccc(OC)cc2)c1C#N	0.1	·	3.4	·
CCN1CCN(C(=O)c2cc(=O)c3cc(C)ccc3o2)CC1	-0.6	-0.1	-5.5	-0.1
CCC(=O)NC(c1ccccc1OC)c1ccc2cccnc2c1O (configuration not stated)	9.1	35.2*	-16.5	30.8
O=C(c1cc(-c2ccc(Cl)cc2)on1)N1CCCCCC1	-4.6	1.9	-11.9	-5.3
O=C1C2CCCN2C(=O)N1CCCN1CCN(c2cccc(Br)c2)CC1 (configuration not stated)	-12.6	-21.2	224.2	85.4*
Cc1ccc2nc(-c3cccc(S(=O)(=O)N(C)C)c3)cn2c1	1.6	2.0	-3.2	99.2*
CCN(CC)c1ccc(/C=N/Nc2cccc(C)c2)c(O)c1	8.4	1.5	2.6	-8.4
Cc1ccc(C(=O)N/C(=C\c2ccccc2F)c2nc(=S)[nH][nH]2)cc1	4.6	1.7	-15.6	98.3*
COc1ccc(OC)c(-c2csc(NC(=O)CSCc3c(C)noc3C)n2)c1	·	-0.1	5.1	98.0*
CCNc1c(N)c(=O)oc2ccccc12	-11.7	0.0	-8.1	60.4
COc1ccc(NC(=O)CSc2nnc(-c3ccccn3)n2Cc2ccco2)cc1OC	-4.7	0.0	·	97.2*
Cc1ccn2c(NC3CCCC3)c(-c3ccncc3)nc2c1	2.1	0.1	-0.3	98.4*
SMILES	M18AAP inhibitor	HIF act	Mot1-301 SUMO	ALR inh
O=C(CN1CCN(C(=O)c2ccccc2)CC1)Nc1ccc(Cl)cc1F	5.0	-0.5	6.0	-16.7
C/C(=N/NS(=O)(=O)c1ccc(Cl)cc1)c1ccncc1	3.9	-0.3	37.2	-12.1
Cc1onc(-c2ccccc2)c1C(=O)NC(=S)NNC(=O)c1ccc(O)cc1O	30.2*	0.0	-5.9	92.2*
COc1ccc(-n2c(=O)c3c4c(sc3n3c(=S)[nH]nc23)COC(C(C)C)C4)cc1 (configuration not stated)	13.9	0.3	8.9	97.3*
COC(=O)c1ccc(SCC(=O)NCc2ccccc2)c([N+](=O)[O-])c1	3.9	0.9	-0.7	3.8
Cc1cc(C)nc(NNS(=O)(=O)c2c(F)cc(F)cc2Br)n1	·	·	-12.9	-5.1
NS(=O)(=O)c1ccc(NC(=O)/C=C/c2cn(-c3ccccc3)nc2-c2cccc(Cl)c2)cc1	3.1	-2.1	-12.9	-0.8
CC(=O)Nc1ccc(NC(=O)CSC2=NCCS2)cc1	2.8	-0.2	·	·
COc1cccc(/C=N/NC(=O)Cn2nc(C)c([N+](=O)[O-])c2C)c1O	-2.5	5.4	258.9	87.8*
Cc1cc(OC(=O)CNC(=O)OC(C)(C)C)c2c(C)cc(=O)oc2c1	-1.6	-1.0	288.8	90.8*
CCCCc1nc(Cl)c(C#N)c2c1CCCC2	-2.8	-0.4	287.0	-11.4
O=C(CSc1nc2c(c(=O)[nH]1)CCC2)Nc1ccc(F)cc1	0.5	-0.2	-8.7	-7.1
CC(C)OCCCNC(=O)CCSc1ccc(Cl)cc1	-8.2	0.0	11.5	1.2
O=c1c2ccccc2[nH]c2ccc(O)cc12	-21.5	-0.2	-18.8	86.6*
Cc1cccc(-c2nc(CS(=O)CC(=O)N3CCN(C)CC3)c(C)o2)c1 (configuration not stated)	-9.0	0.2	21.2	98.7*
COc1ccc(N(C(=O)c2snc(C(N)=O)c2N)C(C(=O)NC2CCCC2)c2cc(OC)ccc2OC)cc1 (configuration not stated)	1.9	-0.5	331.7	-7.0
CCN(CC)c1ccc(/C=N/NC(=O)c2ccoc2C)c(O)c1	7.9	64.4*	-26.0	72.0
CCn1c(=S)[nH]c2scc(-c3cccs3)c2c1=O	-2.4	0.6	·	·
N/C(=N\O)c1ccc(NC(=O)c2ccc(Br)o2)cc1	0.7	3.0	78.3	98.5*
c1ccc(C(Cc2nc(-c3cccnc3)no2)c2ccccc2)cc1	4.3	0.3	16.4	-0.9
Cc1cc(SCc2cccc(Cl)c2)nc(=O)[nH]1	-1.4	-0.1	264.8	8.2
CCCc1[nH]nc2c1C(c1ccccc1OC)C(C#N)=C(N)O2 (configuration not stated)	-7.0	-0.5	157.9	42.4
O=C(NCc1cccc(Cl)c1)C1CCCN(c2ncnc3c2nc2n3CCCCC2)C1 (configuration not stated)	4.4	0.5	-17.5	4.5
O=C(CSc1ccc2ccccc2n1)N/N=C/c1ccc(O)cc1	-1.1	-0.2	3.0	99.3*
COc1ccc(S(=O)(=O)Cc2ccc(C(=O)N3CCc4ccccc4C3)o2)cc1	-3.0	·	390.5	96.7*
SMILES	M18AAP inhibitor	HIF act	Mot1-301 SUMO	ALR inh
COc1ccc(C(=O)COC(=O)CSCc2c(C)noc2C)cc1OC	-4.4	0.0	0.6	97.7*
CCN(CC)c1ccc(/C=N/NC(=O)c2ccc3nc[nH]c3c2)c(O)c1	18.0	95.6*	4.2	97.0*
Cc1ccc(S(=O)(=O)Nc2cc(S(=O)(=O)N3CCOCC3)ccc2NCC2CCCO2)cc1 (configuration not stated)	·	·	-15.0	25.4
COc1ccc(/C=N/N(c2ccccc2)c2ccccc2)cc1O	2.9	-0.2	-14.8	30.6
CN1CCc2nc(SCC(=O)Nc3ccc(Cl)cc3)c(C#N)cc2C1	10.8	1.6	-1.8	99.5*
Cc1oc(-c2ccccc2F)nc1CS(=O)CC(=O)NCc1ccccc1 (configuration not stated)	2.4	0.0	-15.5	97.1*
CC(C)Cc1csc(NC(=O)c2ccccc2Cl)c1C(=O)O	-0.8	-0.2	-12.8	96.3*
CCCc1c(C(=O)Nc2ccc(OC)cc2)cnn1-c1ccccc1	3.6	1.0	4.9	9.1
